# 14-3-3 Bad PPI: disrupts binding of bovine 14-3-3 zeta to phospho-Bad peptide. AID 781. TR-FRET 14-3-3zeta/Dy647-pBad peptide displacement, 1 h. inhibition, % at 21.7 µM. 220,000 tested, 0.71% active;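 active = inhibition above about 70%, limit read from the data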
# Target sequence (P63103 whole entry, looked up): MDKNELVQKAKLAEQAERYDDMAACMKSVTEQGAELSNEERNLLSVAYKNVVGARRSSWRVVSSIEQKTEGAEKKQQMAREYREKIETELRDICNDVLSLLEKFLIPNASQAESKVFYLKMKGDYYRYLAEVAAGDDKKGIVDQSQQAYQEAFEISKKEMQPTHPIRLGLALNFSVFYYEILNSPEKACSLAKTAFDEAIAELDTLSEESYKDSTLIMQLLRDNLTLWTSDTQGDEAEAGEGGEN
# Mcl1-Noxa inh: disrupts binding of human Mcl-1 to Noxa peptide. Q07820. TR-FRET Mcl-1/Noxa peptide binding, 2 h. inhibition, % at 21.7 µM. 220,000 tested, 1.5% active;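 active = compounds that cut the protein-peptide binding signal by more than 50% relative to plate controls in a single-dose test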;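 also: His-tagged Mcl-1 with rhodamine Noxa BH3 peptide and terbium anti-His antibody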
# Target sequence (Q07820 whole entry, looked up): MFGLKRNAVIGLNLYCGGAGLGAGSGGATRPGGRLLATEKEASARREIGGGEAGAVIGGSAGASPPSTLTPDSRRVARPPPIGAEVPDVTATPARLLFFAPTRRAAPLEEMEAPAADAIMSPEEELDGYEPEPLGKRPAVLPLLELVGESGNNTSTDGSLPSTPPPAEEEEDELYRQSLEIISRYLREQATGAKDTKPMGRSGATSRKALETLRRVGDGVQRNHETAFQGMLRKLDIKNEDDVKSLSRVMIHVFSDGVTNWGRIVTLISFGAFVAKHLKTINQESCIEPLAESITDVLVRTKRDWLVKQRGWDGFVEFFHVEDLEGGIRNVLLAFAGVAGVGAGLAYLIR
# NCF1 inh: p47phox (human) inhibition; P14598; p47phox/p22phox peptide binding, fluorescence polarization, 2 h; inhibition, % at 24.7 µM; 220,000 tested, 0.53% active;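 active = inhibition above about 30%, limit read from the data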
# Bim-Mcl-1: inhibitors of Bim-Mcl-1 interaction, human | Q07820 | Bead-based flow cytometry, Bim peptide-Mcl-1 binding | inhibition, % at 10 µM | 190,000 tested, 0.1% active | AID 1009; in the data active = inhibition above about 40%
# Mcl1-Bid inh: Mcl-1/Bid interaction inhibition; Q07820; TR-FRET Mcl-1/Bid-Dy647 peptide binding, 1536-well; inhibition, % at 21.7 µM; 220,000 tested, 0.97% active; AID 1021;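 active = compounds that cut the binding signal by more than half at the single screening dose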;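 also: His-tagged Mcl-1 with europium anti-His antibody binding Bid BH3 peptide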
# Hits are given with their value; - = inactive; . = not tested or not shown; + = active, no number. Most compounds without a hit are left out; they make up all but 3.1% or so of the library.
SMILES,14-3-3 Bad PPI,Mcl1-Noxa inh,NCF1 inh,Bim-Mcl-1,Mcl1-Bid inh
C#CCOCCOCCOCCNc1nc(N2CCN(C(=O)[C@H](CCC(=O)O)n3cc(C(N)CC(C)C)nn3)CC2)nc(N2CCN(C(=O)[C@H](CCC(=O)O)n3cc(C(N)CC(C)C)nn3)CC2)n1 (stereo partly drawn),-,-,.,-,67.2
Cc1cc2ncc(C(=O)Nc3ccsc3C(=O)O)c(C)n2n1,-,-,-,-,-
CCOc1ccc(OCC)c2sc(C)nc12,-,-,59,-,-
COc1cc(NC(=O)COC(=O)c2ccc(S(=O)(=O)N3CC(C)CC(C)C3)cc2)c(C)cc1[N+](=O)[O-] (stereo not drawn),-,-,39,-,-
O=C(CCC(=O)OC(C(=O)c1ccccc1)c1ccccc1)Nc1ccccc1 (stereo not drawn),87,-,-,-,-
Brc1ccc(OCCCN2CCOCC2)cc1,-,-,-,-,64.5
O=C(NC(=S)Nc1nc2c(s1)CSc1ccccc1-2)c1ccccc1,-,72.7,-,-,-
O=C(Nc1nccs1)c1ccc(-c2ccc(Cl)cc2)o1,-,-,-,-,-
COC(=O)c1cc(=O)c2c(C)nc(C(Cl)(Cl)Cl)nc2[nH]1,-,-,-,-,-
CC1CC1C(=O)OCC(=O)Nc1ccc2[nH]c(=O)[nH]c2c1 (stereo not drawn),-,75.7,-,-,-
Cc1cc(C)c2nc(-c3ccccn3)cc(C(=O)Nc3ccc(S(=O)(=O)Nc4cc(C)on4)cc3)c2c1,-,-,-,-,-
COc1cc(/C=N/NC(=O)COc2ccc(-n3cnnn3)cc2)ccc1OCC(N)=O,-,-,-,.,-
Cc1ccc2nc(-c3ccc(NC(=O)COC(=O)c4ccc([N+](=O)[O-])o4)cc3)sc2c1,-,71,-,-,62
CC(=O)Oc1ccc2cc(-c3ccccc3)c(=O)oc2c1,-,-,-,.,-
COc1cccc(/C=N/Nc2snc(SC)c2C#N)c1O,-,72,-,-,-
NS(=O)(=O)c1ccc(CCNC(=O)COC(=O)CN2C(=O)C3CCCCC3C2=O)cc1 (stereo not drawn),-,-,-,-,-
CCOc1ccccc1OCCOCCN1CCN(Cc2ccccc2)CC1,84,-,40,-,-
Cc1cc(N2CCN(C)CC2)n2cc(-c3ccc(F)cc3)nc2n1,-,58,-,-,-
COc1cc(/C=C2/SC(=Nc3ccc(O)cc3)NC2=O)cc(OC)c1O,-,50.6,-,-,-
COc1ccc(S(=O)(=O)N2CCN(C(=O)NC3CCCCC3)CC2)cc1OC,-,55.9,-,-,-
Cc1ccc(S(=O)(=O)N2C(=O)/C(=C3\SC(=S)NC3=O)c3ccccc32)cc1,-,70,-,.,-
O=S(=O)(c1ccc2nc(Cc3cccc(C(F)(F)F)c3)[nH]c2c1)N1CCOCC1,-,-,-,-,-
CCCCc1[nH]nc2c1C1(C(=O)N(CC)c3ccccc31)C(C#N)=C(N)O2 (stereo not drawn),-,106,-,-,-
O=C(OCn1nnc2ccccc2c1=O)C1CCCCC1,-,53.6,-,-,-
O=C(COc1cccc(F)c1)Nc1ccc2[nH]c(=O)[nH]c2c1,-,-,-,-,-
SMILES,14-3-3 Bad PPI,Mcl1-Noxa inh,NCF1 inh,Bim-Mcl-1,Mcl1-Bid inh
Cc1ccc(Nc2nc(-c3cccnc3)nc3ccccc23)cc1,-,-,-,.,-
Cc1ccc(S(C)(=O)=N/C=C2\C(=O)c3sccc3N(C)S2(=O)=O)cc1 (stereo not drawn),-,-,-,.,-
O=C(c1ccccc1)c1ccc(OCCCCN2CCCCC2)cc1,74.3,-,-,-,-
COc1ccc2c(c1)O/C(=C\c1sccc1C)C2=O,-,-,-,-,-
NC(=O)c1cccn1-c1ncc(C(F)(F)F)cc1Cl,-,-,-,-,83
COc1ccc2nc(N3C(=O)/C(=C/c4ccccc4)NC3=S)sc2c1,-,64.4,-,-,-
O=C(O)C1OC(Oc2c(-c3ccc(O)c(O)c3)oc3cc(O)cc(O)c3c2=O)C(O)C(O)C1O (stereo not drawn),-,53,-,-,-
CCN(CC)C(=O)CC(c1ccc(N(C)C)cc1)c1c(O)cc(OC)cc1OC (stereo not drawn),-,-,-,.,-
O=C(N/N=C/c1ccccn1)c1ccco1,-,-,-,-,-
NC(N)=N/N=C/c1ccc(Cl)cc1Cl,-,-,-,.,51
O=[N+]([O-])c1ccc(N/N=C2/CCCCC2c2ccccn2)cc1 (stereo not drawn),-,-,-,-,-
CCOC(=O)N1CCC(NC(=O)C2=CCN(S(=O)(=O)c3ccc(OC)cc3)CC2)CC1,-,-,-,.,-
O=S(=O)(c1ccc2nc(Cc3ccccc3)[nH]c2c1)N1CCOCC1,87.9,-,-,-,-
Cc1ccc(-n2c(SCC(=O)N3CCOCC3)nnc2-c2ccncc2)cc1C,-,-,-,.,-
CN(C)C(=O)c1cc(C(=O)c2ccc(C(F)(F)F)cc2F)c[nH]1,-,-,-,-,-
OC(CNCc1ccccc1Cl)C(F)(F)F (stereo not drawn),82,-,-,-,-
Cc1ccc(C(C)C)c(OCC(O)CN2CCOCC2)c1 (stereo not drawn),-,-,-,-,-
CCN(C(=O)COC(=O)CNS(=O)(=O)c1ccccc1)c1ccccc1,-,-,-,-,-
Cc1[nH]c2ccccc2c1SCC(=O)O,-,-,-,-,-
CN(CC1CCCO1)S(=O)(=O)c1ccc(C(=O)Nc2nc(-c3ccccn3)cs2)cc1 (stereo not drawn),-,-,-,-,-
COc1ccc(/C=C(/NC(=O)c2ccccc2Cl)C(=O)NCCCC(=O)O)cc1,-,-,-,-,-
O=C(COC(=O)c1ccncc1)c1ccc(Cl)c(Cl)c1,-,-,-,-,-
Clc1ccc(N/N=C/c2ccncc2)cc1Cl,-,51.0,-,-,-
CCOc1ccc(-n2nc3c(=O)[nH]nc(C)c3c2C)cc1,-,-,56.7,-,-
Cc1cc(C)c2cc3c(N)c(C(=O)N4CCOCC4)sc3nc2c1,-,-,.,-,-
SMILES,14-3-3 Bad PPI,Mcl1-Noxa inh,NCF1 inh,Bim-Mcl-1,Mcl1-Bid inh
CCCN=C1N/C(=C\c2ccco2)C(=O)N1c1ccccc1,-,-,-,-,-
COc1cc2cc(C(=O)N3CCN(Cc4ccc5c(c4)OCO5)CC3)c(=O)oc2cc1OC,-,-,-,.,-
CCc1ccc(S(=O)(=O)Nc2cc(SCC(=O)O)c(O)c3ccccc23)cc1,-,56,-,-,-
CN1CCN(CCCNC(=O)c2ccc(/C=C3/Sc4ccccc4N(Cc4cccc(Cl)c4)C3=O)cc2)CC1,77.3,-,78.1,-,-
COC(=O)c1ccc(Oc2nc(Nc3ccccc3)nc(N(C)C)n2)cc1,-,-,-,-,-
COc1cc(Cl)c(C)cc1NC(=O)CSc1ccc(C)cc1,-,-,-,-,-
CCc1[nH]c(=O)c(C#N)c2c1COC(C)(C)C2,-,-,-,-,-
